Measurements published in the supplement of paper PMC7724964.
± gives the standard deviation of the averaged measurements.

T1: BTN1A1 285-479 SPRY (domain begin residue: 285, domain end residue: 479), Q13410
T1 chain: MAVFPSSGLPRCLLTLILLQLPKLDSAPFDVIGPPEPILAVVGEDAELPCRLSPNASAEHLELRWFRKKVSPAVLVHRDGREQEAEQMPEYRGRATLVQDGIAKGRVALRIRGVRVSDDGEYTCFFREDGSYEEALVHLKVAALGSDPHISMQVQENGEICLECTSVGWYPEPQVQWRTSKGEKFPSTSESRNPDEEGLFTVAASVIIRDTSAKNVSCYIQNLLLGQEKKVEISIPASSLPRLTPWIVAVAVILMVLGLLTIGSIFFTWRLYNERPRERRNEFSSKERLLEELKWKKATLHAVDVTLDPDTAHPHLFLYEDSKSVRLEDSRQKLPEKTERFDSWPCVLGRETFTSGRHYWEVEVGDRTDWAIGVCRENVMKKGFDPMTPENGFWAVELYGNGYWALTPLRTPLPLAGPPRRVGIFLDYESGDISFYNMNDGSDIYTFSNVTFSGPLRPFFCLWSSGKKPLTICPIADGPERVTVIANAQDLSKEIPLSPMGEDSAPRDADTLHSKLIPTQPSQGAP

T2: ARID4A 568-634 Tudor-knot (domain begin residue: 568, domain end residue: 634), P29374
T2 chain: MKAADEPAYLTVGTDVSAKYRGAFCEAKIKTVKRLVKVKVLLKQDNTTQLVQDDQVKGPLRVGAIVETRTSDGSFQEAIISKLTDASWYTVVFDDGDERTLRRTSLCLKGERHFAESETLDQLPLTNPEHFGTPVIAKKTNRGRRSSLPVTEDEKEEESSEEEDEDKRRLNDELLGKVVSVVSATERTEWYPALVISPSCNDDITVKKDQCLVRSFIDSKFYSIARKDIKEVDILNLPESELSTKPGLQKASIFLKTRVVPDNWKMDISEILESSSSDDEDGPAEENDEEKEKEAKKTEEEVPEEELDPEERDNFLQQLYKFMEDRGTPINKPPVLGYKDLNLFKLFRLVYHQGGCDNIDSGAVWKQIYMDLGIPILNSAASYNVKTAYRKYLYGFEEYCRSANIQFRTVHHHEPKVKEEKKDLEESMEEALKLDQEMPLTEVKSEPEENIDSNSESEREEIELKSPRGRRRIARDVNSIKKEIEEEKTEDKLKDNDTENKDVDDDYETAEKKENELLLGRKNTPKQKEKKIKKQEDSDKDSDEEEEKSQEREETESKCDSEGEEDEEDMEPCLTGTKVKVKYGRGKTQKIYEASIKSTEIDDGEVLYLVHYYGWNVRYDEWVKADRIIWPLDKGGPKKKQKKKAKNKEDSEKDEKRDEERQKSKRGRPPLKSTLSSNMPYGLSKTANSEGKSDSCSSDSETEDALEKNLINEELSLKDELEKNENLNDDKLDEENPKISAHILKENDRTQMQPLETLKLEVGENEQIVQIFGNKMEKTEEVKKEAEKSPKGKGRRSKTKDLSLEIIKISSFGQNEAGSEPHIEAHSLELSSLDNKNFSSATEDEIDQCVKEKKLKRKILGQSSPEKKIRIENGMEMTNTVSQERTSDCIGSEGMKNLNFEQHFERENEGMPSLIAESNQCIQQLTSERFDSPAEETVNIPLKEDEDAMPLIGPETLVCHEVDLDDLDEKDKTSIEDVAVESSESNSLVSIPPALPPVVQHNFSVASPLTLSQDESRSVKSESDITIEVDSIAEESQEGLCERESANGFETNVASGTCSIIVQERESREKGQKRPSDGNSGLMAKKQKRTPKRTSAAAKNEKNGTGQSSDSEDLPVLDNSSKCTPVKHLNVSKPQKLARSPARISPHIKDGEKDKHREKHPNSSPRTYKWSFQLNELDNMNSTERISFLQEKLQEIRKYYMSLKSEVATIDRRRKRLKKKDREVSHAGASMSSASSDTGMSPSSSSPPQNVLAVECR

T3: ALDOA 1-364 Glycolytic (domain begin residue: 1, domain end residue: 364), P04075
T3 chain: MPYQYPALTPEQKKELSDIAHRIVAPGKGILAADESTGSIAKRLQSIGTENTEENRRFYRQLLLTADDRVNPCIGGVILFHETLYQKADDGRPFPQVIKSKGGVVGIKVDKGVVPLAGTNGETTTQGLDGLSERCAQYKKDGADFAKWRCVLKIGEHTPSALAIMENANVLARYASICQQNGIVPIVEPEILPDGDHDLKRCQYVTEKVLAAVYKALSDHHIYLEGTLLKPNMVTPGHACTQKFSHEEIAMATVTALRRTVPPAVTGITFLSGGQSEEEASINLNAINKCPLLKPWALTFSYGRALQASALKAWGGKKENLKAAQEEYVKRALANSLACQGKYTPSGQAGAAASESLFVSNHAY

T4: ARFGEF2 639-829 Sec7 (domain begin residue: 639, domain end residue: 829), Q9Y6D5
T4 chain: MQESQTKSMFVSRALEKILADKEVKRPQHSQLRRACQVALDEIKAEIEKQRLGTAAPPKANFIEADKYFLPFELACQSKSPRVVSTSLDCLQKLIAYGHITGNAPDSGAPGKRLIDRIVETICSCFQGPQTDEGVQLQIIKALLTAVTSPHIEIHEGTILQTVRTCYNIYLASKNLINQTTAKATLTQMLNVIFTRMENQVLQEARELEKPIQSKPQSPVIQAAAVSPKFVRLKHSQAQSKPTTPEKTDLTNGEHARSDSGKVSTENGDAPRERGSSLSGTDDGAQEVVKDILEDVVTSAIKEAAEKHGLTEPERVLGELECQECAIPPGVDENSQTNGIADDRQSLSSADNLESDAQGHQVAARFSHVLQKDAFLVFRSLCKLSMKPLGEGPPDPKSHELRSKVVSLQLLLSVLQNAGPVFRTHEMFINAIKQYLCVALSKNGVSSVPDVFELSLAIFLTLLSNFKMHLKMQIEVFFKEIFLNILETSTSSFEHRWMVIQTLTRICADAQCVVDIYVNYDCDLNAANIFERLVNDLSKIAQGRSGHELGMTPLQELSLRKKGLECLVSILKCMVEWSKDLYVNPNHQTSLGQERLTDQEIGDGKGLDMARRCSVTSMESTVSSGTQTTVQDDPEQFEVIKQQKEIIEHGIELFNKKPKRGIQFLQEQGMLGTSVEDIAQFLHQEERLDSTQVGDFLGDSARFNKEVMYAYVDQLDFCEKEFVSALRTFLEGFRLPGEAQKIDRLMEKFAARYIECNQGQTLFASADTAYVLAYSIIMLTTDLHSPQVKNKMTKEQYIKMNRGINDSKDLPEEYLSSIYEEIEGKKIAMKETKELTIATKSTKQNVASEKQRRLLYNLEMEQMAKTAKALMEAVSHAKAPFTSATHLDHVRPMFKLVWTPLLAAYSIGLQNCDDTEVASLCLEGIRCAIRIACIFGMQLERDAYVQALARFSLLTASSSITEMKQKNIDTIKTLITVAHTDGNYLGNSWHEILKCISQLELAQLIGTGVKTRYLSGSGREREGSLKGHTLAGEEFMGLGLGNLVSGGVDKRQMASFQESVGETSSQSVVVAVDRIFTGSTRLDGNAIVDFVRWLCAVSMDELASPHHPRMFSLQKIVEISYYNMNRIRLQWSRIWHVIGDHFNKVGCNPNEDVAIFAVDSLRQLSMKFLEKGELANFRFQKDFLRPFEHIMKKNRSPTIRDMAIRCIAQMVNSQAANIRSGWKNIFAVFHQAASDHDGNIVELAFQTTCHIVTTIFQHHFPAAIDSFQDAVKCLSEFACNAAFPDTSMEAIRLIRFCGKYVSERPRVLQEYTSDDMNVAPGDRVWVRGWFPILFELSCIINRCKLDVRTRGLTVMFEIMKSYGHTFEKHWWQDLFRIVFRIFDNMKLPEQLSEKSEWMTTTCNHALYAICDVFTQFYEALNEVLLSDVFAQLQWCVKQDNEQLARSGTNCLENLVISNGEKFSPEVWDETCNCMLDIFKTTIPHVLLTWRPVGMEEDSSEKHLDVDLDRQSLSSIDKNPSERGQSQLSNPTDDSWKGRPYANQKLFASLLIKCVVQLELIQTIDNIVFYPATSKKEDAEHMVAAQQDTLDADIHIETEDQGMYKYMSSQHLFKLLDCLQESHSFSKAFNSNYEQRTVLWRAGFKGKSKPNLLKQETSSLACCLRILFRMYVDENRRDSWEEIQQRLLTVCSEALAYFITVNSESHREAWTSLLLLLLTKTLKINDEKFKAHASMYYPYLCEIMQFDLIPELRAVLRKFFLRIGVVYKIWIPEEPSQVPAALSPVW

T5: CAPNS1 1-268 EF-hand_8+EF-hand_5 (domain begin residue: 1, domain end residue: 268), P04632
T5 chain: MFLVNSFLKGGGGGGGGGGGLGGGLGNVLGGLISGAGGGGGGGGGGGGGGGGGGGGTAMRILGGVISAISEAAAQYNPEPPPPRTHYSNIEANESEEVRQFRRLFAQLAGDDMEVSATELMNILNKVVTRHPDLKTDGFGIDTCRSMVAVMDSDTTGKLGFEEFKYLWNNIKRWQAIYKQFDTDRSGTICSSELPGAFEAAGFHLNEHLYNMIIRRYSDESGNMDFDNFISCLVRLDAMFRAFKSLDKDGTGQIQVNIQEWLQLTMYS


Target: T1, BTN1A1 285-479 SPRY (domain begin …
Assay: phage ELISA signal ratio (GST-PRM binding over GST background); higher = stronger binding of peptide-phage to the PRM
Experimental: (§1)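 Phage-displayed random hexadecapeptides (Cys-free, flanked by invariant Gly linkers, fused to the M13 P8 major coat protein) were selected over 5 rounds against GST-fused human PRM domains. Individual clones from rounds 4-5 were tested by phage ELISA, and positive clones binding the target but not GST were sequenced. Values are the ELISA signal ratio of target over background (GST); the background signal is given separately.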

Going from SWDHWDEKMTSMVVFM to LSSLETYKNHGLMFMF, the “phage ELISA signal ratio” value rises from 9.92 to 22.5.

Compared with WHPMDWMEHFQMMPDT, FEQHWMQKQMAVRQIV is higher in “phage ELISA signal ratio” value: 5.73 for the first, 13.6 for the second.

Going from GGIDWQGVYMKHFEMT to FDFWQAREYHMLNMMA, the “phage ELISA signal ratio” value falls from 20.6 to 10.3.

Target: CBX3 109-173 Chromo_shadow (domain begin residue: 109, domain end residue: 173), Q13185
Sequence (Q13185 whole entry): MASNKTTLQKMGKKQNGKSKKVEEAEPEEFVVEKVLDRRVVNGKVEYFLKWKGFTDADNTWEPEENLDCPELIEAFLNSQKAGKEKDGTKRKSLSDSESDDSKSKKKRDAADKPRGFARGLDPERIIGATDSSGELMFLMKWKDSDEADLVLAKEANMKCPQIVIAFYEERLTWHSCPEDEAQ
Assay: as above
Experimental: as §1

Compared with WIENWSVSPWDLTNPF, NWLFLDPDYYNVHWPS is lower in “phage ELISA signal ratio” value: 4.99 for the first, 3.29 for the second.

Target: T2, ARID4A 568-634 Tudor-knot (domain begin …
Assay: as above
Experimental: as §1

Compared with HFIELMYDAPEMHMPW, PWDEIWEDMIEWPLPQ is higher in “phage ELISA signal ratio” value: 5.33 ± 1.7 for the first, 9.72 for the second.

DWWDMWAQGDILEIHS was tested, and the “phage ELISA signal ratio” value was 11.5.

Target: KMT2C 1055-1137 PHD (domain begin residue: 1055, domain end residue: 1137)
Assay: as above
Experimental: as §1

With HFIELMYDAPEMHMPW the “phage ELISA signal ratio” value was 6.76.

Target: T3, ALDOA 1-364 Glycolytic (domain begin …
Assay: as above
Experimental: as §1

Compared with WHVWDPVMEVFDWPEM, AWSYLHGEWEWVQPVM is lower in “phage ELISA signal ratio” value: 18.1 for the first, 14.5 for the second.

EFLWDPVQEMHVMVNE was tested, and the “phage ELISA signal ratio” value was 5.28.

Target: T4, ARFGEF2 639-829 Sec7 (domain begin …
Assay: as above
Experimental: as §1

NEGERLWAVLKLWHEE was tested, and the “phage ELISA signal ratio” value was 18.6.

Target: T5, CAPNS1 1-268 EF-hand_8+EF-hand_5 …
Assay: as above
Experimental: as §1

With VNAHDMLEHWLYQDMI the “phage ELISA signal ratio” value was 28.3.
